Values without a mark were called inactive.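 Rule for the calls: active = growth AUC significantly below the DMSO wells by Dunnett test; inactive = the rest.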
Tests used:
Experiment in all cases: relative growth (AUC of 72 h growth curve relative to DMSO control, dAUC) (ratio); higher = more growth (less inhibition), active = hit call of the paper
Details in all cases: 20 µM
[1] = system: Aeromonas 1 (Aeromonas sp. AE235)
Summary of the method: (§1)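 Growth was followed as A600, read hourly for 72 h on a plate reader after brief shaking. Isolates from Icelandic stream sediments and Silwood Park soil, and whole sediment communities, were first grown to carrying capacity in Luria–Bertani medium and then diluted 1:100 into 96-well plates with each chemical at 20 µM (1% DMSO). Relative growth (dAUC) is the spline-integrated area under the curve scaled to the mean of the DMSO controls, and the values are averages of three biological replicates.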

[2] = system: Aeromonas 2 (Aeromonas sobria)
Summary of the method: as §1

[3] = system: Aeromonas 3 (Aeromonas popoffii)
Summary of the method: as §1

[4] = system: Argrobacterium 1 (Agrobacterium sp.)
Summary of the method: as §1

[5] = system: Arthrobacter 1 (Arthrobacter humicola)
Summary of the method: as §1

[6] = system: Arthrobacter 2 (Arthrobacter humicola)
Summary of the method: as §1

[7] = system: Arthrobacter 3 (Arthrobacter sp.)
Summary of the method: as §1

Community 10 = system: Community 10
Summary of the method: as §1

Community 4 = system: Community 4
Summary of the method: as §1

Community 6 = system: Community 6
Summary of the method: as §1

Community 7 = system: Community 7
Summary of the method: as §1

Community 8 = system: Community 8
Summary of the method: as §1

Community 9 = system: Community 9
Summary of the method: as §1

[8] = system: Flavobacterium 1 (Flavobacterium glaciei)
Summary of the method: as §1

[9] = system: Flavobacterium 2 (Flavobacterium succinicans)
Summary of the method: as §1

[10] = system: Hymenobacter 1 (Hymenobacter glaciei)
Summary of the method: as §1

[11] = system: Microbacterium 1 (Microbacterium arborescens)
Summary of the method: as §1

[12] = system: Neobacillus 1 (Neobacillus soli)
Summary of the method: as §1

[13] = system: Oryzobacter 1 (Oryzobacter terrae)
Summary of the method: as §1

[14] = system: Paenibacillus 1 (Paenibacillus castaneae)
Summary of the method: as §1

Row | SMILES | relative growth [1] | relative growth [2] | relative growth [3] | relative growth [4] | relative growth [5] | relative growth [6] | relative growth [7] | relative growth (Community 10) | relative growth (Community 4) | relative growth (Community 6) | relative growth (Community 7) | relative growth (Community 8) | relative growth (Community 9) | relative growth [8] | relative growth [9] | relative growth [10] | relative growth [11] | relative growth [12] | relative growth [13] | relative growth [14]
1 | O=[N+]([O-])/N=C1\NCCN1Cc1ccc(Cl)nc1 | 0.99 | 0.99 | 0.999 | 0.959 | 0.949 | 1.06 | 0.929 | 1.23 | 1.11 | 1.11 | 1.11 | 1.05 | 1.07 | 0.997 | 1.07 | 1.14 | 1 | 1.06 | 0.944 | 1.15
2 | CNC(=O)c1cc(C#N)cc(C)c1NC(=O)c1cc(Br)nn1-c1ncccc1Cl | 0.986 | 0.95 | 1.01 | 1.03 | 1 | 0.967 | 0.99 | 0.859 | 0.903 | 0.946 | 1.05 | 0.986 | 1.02 | 1.02 | 0.975 | 0.978 | 0.993 | 0.957 | 1.06 | 0.915
3 | CC[C@H](C)C1O[C@]2(C=C[C@@H]1C)C[C@@H]1C[C@@H](C/C=C(\C)[C@@H](O[C@H]3C[C@H](OC)[C@@H](O[C@H]4C[C@H](OC)[C@H](NC)[C@H](C)O4)[C@H](C)O3)[C@@H](C)/C=C/C=C3\CO[C@@H]4[C@H](O)C(C)=C[C@@H](C(=O)O1)[C@]34O)O2 (stereo not given in full) | 1.08 | 0.923 | 0.979 | 1.11 | 0.108 (active) | 0.00328 (active) | 0.324 (active) | 0.9 | 0.787 | 0.509 (active) | 0.976 | 0.952 | 0.404 (active) | 0.0154 (active) | 0.832 | 0.356 (active) | 1.04 | 0.894 | 0.00218 (active) | 0.0061 (active)
4 | CNC(=O)ON=C(C)SC | 0.953 | 0.974 | 1.01 | 0.974 | 0.962 | 1.01 | 0.971 |  | 1.09 | 1.05 | 0.999 | 0.942 | 1.04 | 1.03 | 1.03 | 1.07 | 0.999 | 1.01 | 0.947 | 1.07
5 | CCCCN(CCCC)SN(C)C(=O)Oc1cccc2c1OC(C)(C)C2 | 1.06 | 1.03 | 1.05 | 1.07 | 1.23 | 0.838 | 0.966 | 0.824 | 0.917 | 0.92 | 1.13 | 1.01 | 0.884 | 0.925 | 0.985 | 1.13 | 1.01 | 0.952 | 1.2 | 1.12
6 | CC1COC(Cn2cncn2)(c2ccc(Oc3ccc(Cl)cc3)cc2Cl)O1 (stereo not given) | 1.08 | 1.03 | 1.02 | 1.04 | 0.741 | 0.223 (active) | 0.348 (active) | 0.896 | 1.2 | 1.06 | 1.02 | 1.01 | 1.21 | 0.367 (active) | 0.988 | 0.956 | 0.936 | 1.08 | 1.16 | 0.872
7 | O=C(O)COc1ccc(Cl)cc1Cl | 0.976 | 0.999 | 0.998 | 0.944 | 0.921 | 0.958 | 0.969 | 0.98 | 1.04 | 1.02 | 1.08 | 0.972 | 1.03 | 0.966 | 1.02 | 1.07 | 1.02 | 1 | 0.964 | 1.01
8 | N#C/N=C1\SCCN1Cc1ccc(Cl)nc1 | 0.998 | 1 | 1 | 0.984 | 1.1 | 1.11 | 1.06 | 1.02 | 1.04 | 1.05 | 0.846 | 1.07 | 1.09 | 1.1 | 1.04 | 1.21 | 1.03 | 1.07 | 1.02 | 1.05
9 | CO/C=C(/C(=O)OC)c1ccccc1COc1cccc(C(F)(F)F)n1 | 0.992 | 0.905 | 0.97 | 1.06 | 0.923 | 0.886 | 1.02 | 0.887 | 0.935 | 0.929 | 1.04 | 1 | 0.987 | 0.911 | 0.962 | 1.06 | 0.997 | 1.01 | 0.944 | 1.01
10 | CCOCN(C(=O)CCl)c1c(C)cccc1CC | 0.953 | 0.938 | 0.964 | 1.02 | 0.999 | 0.858 | 1.02 | 0.858 | 0.952 | 0.921 | 0.976 | 1.02 | 1.06 | 1.05 | 0.946 | 0.969 | 1.06 | 0.667 (active) | 1.04 | 0.928
11 | C#CCOc1ccc(CCNC(=O)C(OCC#C)c2ccc(Cl)cc2)cc1OC (stereo not given) | 0.978 | 0.985 | 1 | 1.05 | 1.04 | 0.935 | 0.953 |  | 0.951 | 1.02 | 1 | 1.05 | 0.995 | 0.963 | 0.928 | 1.04 | 1.02 | 0.98 | 1.02 | 0.851
12 | OC(Cc1ccccc1Cl)(Cn1nc[nH]c1=S)C1(Cl)CC1 (stereo not given) | 0.97 | 0.986 | 1.03 | 1.01 | 0.952 | 1.04 | 1.07 | 0.945 | 1.01 | 0.982 | 0.968 | 1.03 | 1.02 | 1.09 | 1 | 1.01 | 0.958 | 1.05 | 0.894 | 1.01
13 | CNC(=O)Oc1cccc2ccccc12 | 0.941 | 0.918 | 0.921 | 1.09 | 0.924 | 1.07 | 1.14 | 0.847 | 0.976 | 1.01 | 0.845 | 1.06 | 0.967 | 1.09 | 1.01 | 1.03 | 1.02 | 1.04 | 0.972 | 1
14 | Cc1cccc2sc3nncn3c12 | 0.985 | 0.988 | 1 | 0.915 | 0.993 | 0.932 | 1.01 |  | 0.917 | 0.96 | 1.05 | 1.01 | 0.899 | 1.01 | 0.95 | 0.996 | 1.05 | 0.969 | 1.05 | 0.943
15 | CC(C)N(C(=O)COc1nnc(C(F)(F)F)s1)c1ccc(F)cc1 | 1.04 | 0.994 | 0.973 | 1.02 | 1.05 | 0.894 | 1.02 |  | 1.04 | 0.92 | 1.13 | 1.02 | 0.986 | 1.01 | 0.927 | 0.849 | 1.04 | 0.965 | 1.16 | 0.899
16 | Clc1ccc(C(c2ccc(Cl)cc2)C(Cl)(Cl)Cl)cc1 | 0.999 | 0.972 | 0.973 | 1.02 | 0.353 (active) | 0.211 (active) | 0.316 (active) |  | 0.976 | 0.983 | 1.11 | 0.997 | 1.03 | 0.767 | 0.979 | 0.976 | 0.973 | 1.1 | 1.06 | 0.913

— the supplement of paper PMC12067926
